The values that follow come from ChEMBL document CHEMBL1961873, “Compounds: GSK PKIS; Assays: Nanosyn kinase panel” (2012).

In assay [1] the target is T1, Mitogen-activated protein kinase 12 (Homo sapiens) (UniProt P53778).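 Also: values are averaged p38gamma kinase inhibition readings, compounds tested at 1 µM.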
T1 sequence (whole entry): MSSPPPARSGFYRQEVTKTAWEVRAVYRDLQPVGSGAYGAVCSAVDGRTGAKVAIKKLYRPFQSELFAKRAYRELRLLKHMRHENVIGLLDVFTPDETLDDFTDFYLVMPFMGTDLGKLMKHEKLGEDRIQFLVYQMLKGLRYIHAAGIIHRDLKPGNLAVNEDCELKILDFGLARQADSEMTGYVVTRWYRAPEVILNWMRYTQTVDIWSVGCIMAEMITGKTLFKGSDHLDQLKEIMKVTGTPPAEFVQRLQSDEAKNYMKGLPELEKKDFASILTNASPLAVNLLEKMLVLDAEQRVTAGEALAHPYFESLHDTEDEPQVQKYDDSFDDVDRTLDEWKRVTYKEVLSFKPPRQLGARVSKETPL
The following applies: at 1 µM.

Assay [2] addresses SRSF protein kinase 1 (Homo sapiens) (UniProt Q96SB4). As to conditions: at 0.1 µM.
Assay [3] shares this target. As to conditions: at 1 µM.
The target in assay [4] is Phosphatidylinositol 4,5-bisphosphate 3-kinase catalytic subunit alpha isoform (Homo sapiens) (UniProt P42336). The following applies: at 0.1 µM.
Assay [5] has the same target. The following applies: at 1 µM.
For assay [6], the target named is T2, Phosphatidylinositol 4,5-bisphosphate 3-kinase catalytic subunit delta isoform (Homo sapiens) (UniProt O00329).
T2 sequence (whole entry): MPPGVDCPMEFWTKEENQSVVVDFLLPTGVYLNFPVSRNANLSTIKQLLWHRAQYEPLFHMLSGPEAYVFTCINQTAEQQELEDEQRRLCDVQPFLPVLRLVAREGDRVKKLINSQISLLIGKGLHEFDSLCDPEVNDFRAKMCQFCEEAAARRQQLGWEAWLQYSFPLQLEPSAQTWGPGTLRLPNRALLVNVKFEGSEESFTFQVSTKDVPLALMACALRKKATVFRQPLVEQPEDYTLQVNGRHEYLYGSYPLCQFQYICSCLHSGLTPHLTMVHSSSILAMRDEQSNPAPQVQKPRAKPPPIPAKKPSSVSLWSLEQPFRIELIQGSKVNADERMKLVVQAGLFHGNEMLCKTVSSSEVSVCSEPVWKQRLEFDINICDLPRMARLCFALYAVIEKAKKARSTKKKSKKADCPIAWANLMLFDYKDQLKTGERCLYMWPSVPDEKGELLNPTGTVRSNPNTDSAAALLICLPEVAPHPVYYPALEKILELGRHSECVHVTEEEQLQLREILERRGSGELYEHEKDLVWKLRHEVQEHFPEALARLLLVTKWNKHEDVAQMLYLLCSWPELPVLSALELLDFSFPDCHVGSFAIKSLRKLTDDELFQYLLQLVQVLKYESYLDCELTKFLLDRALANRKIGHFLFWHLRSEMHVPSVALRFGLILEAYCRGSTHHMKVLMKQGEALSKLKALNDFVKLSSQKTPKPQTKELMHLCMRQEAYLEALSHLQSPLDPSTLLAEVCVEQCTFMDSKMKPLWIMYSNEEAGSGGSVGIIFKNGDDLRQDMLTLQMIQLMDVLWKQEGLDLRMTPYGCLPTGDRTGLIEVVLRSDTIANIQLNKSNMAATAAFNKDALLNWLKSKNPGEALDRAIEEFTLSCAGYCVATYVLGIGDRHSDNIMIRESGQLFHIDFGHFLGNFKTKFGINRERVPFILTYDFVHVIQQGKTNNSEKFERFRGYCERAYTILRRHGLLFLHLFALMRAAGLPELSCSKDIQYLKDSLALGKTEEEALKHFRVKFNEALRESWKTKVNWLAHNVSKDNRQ
The following applies: at 0.1 µM.

Assay [7] concerns the target T2, Phosphatidylinositol 4,5-bisphosphate 3-kinase catalytic subunit delta isoform (Homo sapiens). The following applies: at 1 µM.
The target of assay [8] is Phosphatidylinositol 4-kinase beta (Homo sapiens) (UniProt Q9UBF8). The following applies: at 0.1 µM.
Assay [9] shares this target. The following applies: at 1 µM.
The target in assay [10] is Sphingosine kinase 1 (Homo sapiens) (UniProt Q9NYA1). The following applies: at 0.1 µM.
Assay [11] shares this target. As to conditions: at 1 µM.
Assay [12] has as its target T3, Sphingosine kinase 2 (Homo sapiens) (UniProt Q9NRA0).
T3 sequence (whole entry): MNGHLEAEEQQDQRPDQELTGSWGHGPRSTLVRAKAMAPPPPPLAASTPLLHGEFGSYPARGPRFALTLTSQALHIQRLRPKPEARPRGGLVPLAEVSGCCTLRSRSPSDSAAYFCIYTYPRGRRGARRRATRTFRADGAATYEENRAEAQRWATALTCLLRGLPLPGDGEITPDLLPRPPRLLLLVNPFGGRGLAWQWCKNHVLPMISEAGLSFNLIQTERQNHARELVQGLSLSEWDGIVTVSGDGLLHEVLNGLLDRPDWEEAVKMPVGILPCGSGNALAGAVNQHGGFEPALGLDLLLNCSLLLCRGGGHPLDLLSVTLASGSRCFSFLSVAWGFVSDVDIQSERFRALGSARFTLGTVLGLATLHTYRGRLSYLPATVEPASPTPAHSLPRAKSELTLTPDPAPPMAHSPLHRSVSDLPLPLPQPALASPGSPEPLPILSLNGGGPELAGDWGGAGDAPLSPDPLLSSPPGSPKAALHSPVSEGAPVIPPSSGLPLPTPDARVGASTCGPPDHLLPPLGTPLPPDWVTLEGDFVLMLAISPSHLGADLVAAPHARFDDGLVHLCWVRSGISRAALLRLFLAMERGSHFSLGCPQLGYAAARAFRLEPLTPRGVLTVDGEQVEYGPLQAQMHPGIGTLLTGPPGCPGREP
The following applies: at 0.1 µM.

The target in assay [13] is T3, Sphingosine kinase 2 (Homo sapiens). The following applies: at 1 µM.
Assay [14] addresses Casein kinase II subunit alpha (Homo sapiens) (UniProt P68400). As to conditions: at 0.1 µM.
Assay [15] shares this target. As to conditions: at 1 µM.
The target in assay [16] is T4, Inhibitor of nuclear factor kappa-B kinase subunit alpha (Homo sapiens) (UniProt O15111).
T4 sequence (whole entry): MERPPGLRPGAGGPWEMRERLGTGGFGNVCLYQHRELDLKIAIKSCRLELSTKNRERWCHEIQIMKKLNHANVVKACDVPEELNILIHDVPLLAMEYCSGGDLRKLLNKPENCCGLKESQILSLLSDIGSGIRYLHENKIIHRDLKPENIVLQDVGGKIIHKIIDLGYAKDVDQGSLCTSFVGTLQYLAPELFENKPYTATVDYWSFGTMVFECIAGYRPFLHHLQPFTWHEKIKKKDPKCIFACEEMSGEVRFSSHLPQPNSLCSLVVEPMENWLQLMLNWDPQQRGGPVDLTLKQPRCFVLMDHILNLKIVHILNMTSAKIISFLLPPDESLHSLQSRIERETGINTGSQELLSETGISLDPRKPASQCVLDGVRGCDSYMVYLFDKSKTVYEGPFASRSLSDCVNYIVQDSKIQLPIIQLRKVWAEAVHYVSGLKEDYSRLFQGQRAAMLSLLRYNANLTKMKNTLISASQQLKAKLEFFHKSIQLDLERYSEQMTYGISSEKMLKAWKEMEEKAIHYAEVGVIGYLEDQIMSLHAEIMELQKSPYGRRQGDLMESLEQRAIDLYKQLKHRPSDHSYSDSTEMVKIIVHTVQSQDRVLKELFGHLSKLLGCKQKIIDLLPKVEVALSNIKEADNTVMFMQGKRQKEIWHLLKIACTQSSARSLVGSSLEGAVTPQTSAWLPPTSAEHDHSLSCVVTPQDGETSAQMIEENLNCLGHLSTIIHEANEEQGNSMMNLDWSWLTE
The following applies: at 0.1 µM.

Assay [17] addresses T4, Inhibitor of nuclear factor kappa-B kinase subunit alpha (Homo sapiens). As to conditions: at 1 µM.
Assay [18] concerns the target T5, Inhibitor of nuclear factor kappa-B kinase subunit beta (Homo sapiens) (UniProt O14920).
T5 sequence (whole entry): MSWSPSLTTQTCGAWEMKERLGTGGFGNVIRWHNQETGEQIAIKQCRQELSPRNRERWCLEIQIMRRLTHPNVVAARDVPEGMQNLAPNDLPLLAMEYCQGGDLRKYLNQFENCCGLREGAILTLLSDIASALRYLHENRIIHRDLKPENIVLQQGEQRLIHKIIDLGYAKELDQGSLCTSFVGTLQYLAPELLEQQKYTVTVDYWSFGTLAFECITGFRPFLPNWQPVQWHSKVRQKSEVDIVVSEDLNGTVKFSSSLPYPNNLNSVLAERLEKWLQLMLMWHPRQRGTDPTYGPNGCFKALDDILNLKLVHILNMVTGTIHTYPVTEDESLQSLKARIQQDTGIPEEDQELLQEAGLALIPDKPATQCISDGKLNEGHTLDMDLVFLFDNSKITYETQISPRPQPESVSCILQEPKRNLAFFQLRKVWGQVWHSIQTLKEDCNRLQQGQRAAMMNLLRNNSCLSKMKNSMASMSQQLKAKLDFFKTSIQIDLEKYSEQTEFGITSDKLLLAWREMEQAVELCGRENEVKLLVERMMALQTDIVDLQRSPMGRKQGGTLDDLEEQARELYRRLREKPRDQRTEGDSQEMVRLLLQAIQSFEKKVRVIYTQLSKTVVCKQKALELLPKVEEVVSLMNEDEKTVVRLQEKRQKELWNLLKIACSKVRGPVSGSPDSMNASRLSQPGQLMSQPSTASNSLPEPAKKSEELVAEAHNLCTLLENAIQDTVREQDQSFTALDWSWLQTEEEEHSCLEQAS
As to conditions: at 0.1 µM.

Assay [19] deals with T5, Inhibitor of nuclear factor kappa-B kinase subunit beta (Homo sapiens). As to conditions: at 1 µM.
Assay [20] addresses T6, Inhibitor of nuclear factor kappa-B kinase subunit epsilon (Homo sapiens) (UniProt Q14164).
T6 sequence (whole entry): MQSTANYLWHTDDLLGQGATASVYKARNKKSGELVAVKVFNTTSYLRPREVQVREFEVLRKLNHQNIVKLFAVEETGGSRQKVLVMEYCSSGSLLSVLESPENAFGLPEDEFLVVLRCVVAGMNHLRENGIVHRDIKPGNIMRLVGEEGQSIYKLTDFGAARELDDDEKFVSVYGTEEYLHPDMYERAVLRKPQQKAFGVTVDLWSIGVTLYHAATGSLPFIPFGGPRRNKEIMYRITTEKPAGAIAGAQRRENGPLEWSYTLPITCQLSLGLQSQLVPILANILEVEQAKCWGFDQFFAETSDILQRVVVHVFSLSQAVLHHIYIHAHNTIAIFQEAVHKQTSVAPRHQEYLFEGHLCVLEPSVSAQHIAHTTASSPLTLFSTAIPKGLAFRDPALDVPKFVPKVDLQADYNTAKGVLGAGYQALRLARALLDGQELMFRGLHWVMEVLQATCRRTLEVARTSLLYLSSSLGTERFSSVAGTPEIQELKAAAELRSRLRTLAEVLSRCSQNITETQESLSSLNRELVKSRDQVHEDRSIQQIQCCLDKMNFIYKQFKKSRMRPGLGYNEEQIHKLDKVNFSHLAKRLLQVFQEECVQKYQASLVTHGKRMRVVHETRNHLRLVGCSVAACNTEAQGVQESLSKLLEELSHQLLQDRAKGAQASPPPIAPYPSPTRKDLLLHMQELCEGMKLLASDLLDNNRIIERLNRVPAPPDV
The following applies: at 0.1 µM.

Chain of Casein kinase II subunit alpha (Homo sapiens) (P68400 whole entry, looked up): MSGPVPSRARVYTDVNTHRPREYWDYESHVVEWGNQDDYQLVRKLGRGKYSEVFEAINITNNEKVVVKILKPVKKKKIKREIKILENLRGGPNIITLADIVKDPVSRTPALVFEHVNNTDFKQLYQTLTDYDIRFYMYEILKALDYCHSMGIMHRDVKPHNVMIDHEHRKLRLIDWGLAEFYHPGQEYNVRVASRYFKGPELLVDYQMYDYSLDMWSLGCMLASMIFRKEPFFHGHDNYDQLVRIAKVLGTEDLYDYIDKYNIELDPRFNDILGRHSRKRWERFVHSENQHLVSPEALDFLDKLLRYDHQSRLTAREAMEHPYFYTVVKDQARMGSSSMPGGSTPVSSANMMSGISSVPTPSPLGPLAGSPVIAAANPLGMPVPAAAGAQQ
Chain of Sphingosine kinase 1 (Homo sapiens) (Q9NYA1 whole entry): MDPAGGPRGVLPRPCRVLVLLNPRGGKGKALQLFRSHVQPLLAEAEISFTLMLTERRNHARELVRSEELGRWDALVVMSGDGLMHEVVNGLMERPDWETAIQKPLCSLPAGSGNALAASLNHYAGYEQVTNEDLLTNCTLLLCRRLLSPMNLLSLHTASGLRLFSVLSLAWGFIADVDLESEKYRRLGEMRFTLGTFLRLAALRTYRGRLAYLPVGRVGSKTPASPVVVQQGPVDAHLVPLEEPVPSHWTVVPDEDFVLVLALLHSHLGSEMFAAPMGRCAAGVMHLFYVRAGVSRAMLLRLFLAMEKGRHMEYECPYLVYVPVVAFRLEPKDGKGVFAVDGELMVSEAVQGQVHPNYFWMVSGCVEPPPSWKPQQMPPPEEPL
Chain of Phosphatidylinositol 4-kinase beta (Homo sapiens) (Q9UBF8 2-816 limits assumed): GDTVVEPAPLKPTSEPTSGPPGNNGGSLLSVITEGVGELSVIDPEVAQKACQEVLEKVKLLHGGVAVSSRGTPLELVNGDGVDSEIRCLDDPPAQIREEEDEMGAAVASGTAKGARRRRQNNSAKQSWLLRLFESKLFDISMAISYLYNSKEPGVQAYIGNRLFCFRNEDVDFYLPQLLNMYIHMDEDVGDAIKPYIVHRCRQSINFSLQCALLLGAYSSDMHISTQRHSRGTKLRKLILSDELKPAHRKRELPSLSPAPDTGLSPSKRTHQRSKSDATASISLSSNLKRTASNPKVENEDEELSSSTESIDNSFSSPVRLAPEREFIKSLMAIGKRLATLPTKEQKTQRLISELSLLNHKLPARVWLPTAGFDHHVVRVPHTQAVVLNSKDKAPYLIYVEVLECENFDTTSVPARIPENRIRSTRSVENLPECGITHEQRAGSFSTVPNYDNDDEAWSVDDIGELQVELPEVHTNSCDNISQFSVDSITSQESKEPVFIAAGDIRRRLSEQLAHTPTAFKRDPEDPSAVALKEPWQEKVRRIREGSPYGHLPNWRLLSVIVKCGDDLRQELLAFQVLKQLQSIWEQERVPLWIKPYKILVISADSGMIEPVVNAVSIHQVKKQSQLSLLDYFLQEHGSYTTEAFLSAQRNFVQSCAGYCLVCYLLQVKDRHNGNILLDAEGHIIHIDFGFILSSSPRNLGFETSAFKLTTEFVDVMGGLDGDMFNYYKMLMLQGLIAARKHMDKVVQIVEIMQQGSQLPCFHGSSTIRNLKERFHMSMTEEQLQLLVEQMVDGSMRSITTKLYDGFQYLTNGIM
Chain of SRSF protein kinase 1 (Homo sapiens) (Q96SB4 whole entry): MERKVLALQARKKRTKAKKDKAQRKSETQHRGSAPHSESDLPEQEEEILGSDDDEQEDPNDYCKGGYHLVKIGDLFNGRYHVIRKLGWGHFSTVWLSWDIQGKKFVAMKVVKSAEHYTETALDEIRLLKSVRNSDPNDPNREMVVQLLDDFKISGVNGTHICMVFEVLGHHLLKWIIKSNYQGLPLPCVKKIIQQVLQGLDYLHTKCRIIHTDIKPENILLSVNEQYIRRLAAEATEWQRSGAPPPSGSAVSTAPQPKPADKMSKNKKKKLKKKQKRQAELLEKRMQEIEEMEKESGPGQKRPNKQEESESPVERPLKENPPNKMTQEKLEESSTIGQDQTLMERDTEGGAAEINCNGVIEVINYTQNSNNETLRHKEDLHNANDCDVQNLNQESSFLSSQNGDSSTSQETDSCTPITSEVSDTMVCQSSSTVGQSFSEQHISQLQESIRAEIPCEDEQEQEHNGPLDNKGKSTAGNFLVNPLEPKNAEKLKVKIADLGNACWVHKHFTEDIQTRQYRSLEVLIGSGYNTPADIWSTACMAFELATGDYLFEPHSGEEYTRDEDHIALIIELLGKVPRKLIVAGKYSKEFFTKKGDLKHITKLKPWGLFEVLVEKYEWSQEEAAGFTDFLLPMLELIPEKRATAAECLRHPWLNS
Chain of Phosphatidylinositol 4,5-bisphosphate 3-kinase catalytic subunit alpha isoform (Homo sapiens) (P42336 whole entry, canonical isoform): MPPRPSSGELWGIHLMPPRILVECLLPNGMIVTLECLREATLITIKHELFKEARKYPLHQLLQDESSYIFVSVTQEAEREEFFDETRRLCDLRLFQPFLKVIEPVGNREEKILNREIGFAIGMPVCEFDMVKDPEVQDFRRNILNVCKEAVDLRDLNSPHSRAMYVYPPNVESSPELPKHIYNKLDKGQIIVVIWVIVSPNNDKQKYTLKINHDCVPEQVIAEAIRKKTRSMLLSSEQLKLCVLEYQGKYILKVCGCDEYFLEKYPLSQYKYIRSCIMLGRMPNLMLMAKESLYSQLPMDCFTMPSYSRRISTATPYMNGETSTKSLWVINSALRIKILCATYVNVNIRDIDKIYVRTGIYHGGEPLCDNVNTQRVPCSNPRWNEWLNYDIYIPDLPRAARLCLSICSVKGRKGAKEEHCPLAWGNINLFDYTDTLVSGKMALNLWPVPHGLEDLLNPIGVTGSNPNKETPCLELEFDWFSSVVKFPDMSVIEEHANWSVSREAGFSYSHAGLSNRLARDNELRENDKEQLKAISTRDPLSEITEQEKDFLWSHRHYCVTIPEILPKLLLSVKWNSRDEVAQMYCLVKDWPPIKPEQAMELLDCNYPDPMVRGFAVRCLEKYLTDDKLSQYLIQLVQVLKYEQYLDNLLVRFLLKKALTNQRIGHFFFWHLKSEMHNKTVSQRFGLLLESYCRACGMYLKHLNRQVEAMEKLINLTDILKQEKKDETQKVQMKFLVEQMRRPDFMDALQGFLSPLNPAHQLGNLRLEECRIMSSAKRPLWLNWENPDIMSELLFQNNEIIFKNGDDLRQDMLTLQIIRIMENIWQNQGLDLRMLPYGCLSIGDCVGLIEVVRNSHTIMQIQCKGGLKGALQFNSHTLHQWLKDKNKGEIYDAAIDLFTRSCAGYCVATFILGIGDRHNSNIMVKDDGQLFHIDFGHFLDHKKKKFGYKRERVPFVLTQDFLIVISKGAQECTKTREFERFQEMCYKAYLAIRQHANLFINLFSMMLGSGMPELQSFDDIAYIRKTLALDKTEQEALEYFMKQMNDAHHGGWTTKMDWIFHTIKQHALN

In general, inhibition refers to the change of the read-out against control, counted positive when it falls. Consider `CNC(=O)c1sc(-n2cnc3cc(OC)c(OC)cc32)cc1OCc1ccccc1C(F)(F)F`, for which the inhibition was 1.74% in assay [1]; -2.64% in assay [2]; -0.97% in assay [3]; 3.44% in [4]; 4.4% in [5]; 0.73% in [6]. In addition, the inhibition in assay [7] was 6.41%; in [8], 6.54%; in assay [9], 0.66%; in [10], -7.75%; in assay [11] it was -2.69%; in assay [12], -1.57%. Further, the inhibition in assay [13] is -1.5%; in [14], 5.33%; in [15], 1.77%; in [16] it was 9.1%; in assay [17], 6.49%; in assay [18] it was 4.41%. Further, the inhibition in assay [19] worked out at 2.57%; in assay [20] it was 7.72%.

For the compound `c1cnn2ncc(-c3ccnc(NCCCN4CCOCC4)n3)c2c1`, the inhibition in assay [1] was 3.02%; in assay [2], -1.76%; in [3], -3.38%; in assay [4], 6.11%; in assay [5], 8.31%; in assay [6], 7.14%. For the same compound, the inhibition was 7.98% in assay [7]; 1.61% in assay [8]; 9.05% in assay [9]; -6.03% in [10]; -3.67% in assay [11]; 2.35% in assay [12]. The inhibition in assay [13] was found to be 0%; in assay [14], 1.83%; in assay [15], 4.66%; in assay [16] it was 8.06%; in assay [17], 9.01%; in assay [18] it was 5.79%. Further, the inhibition in assay [19] turned out to be 4.44%; in [20] it was 9.87%.

Consider `Cn1c(-c2nonc2N)nc2cnccc21`, for which the inhibition in assay [1] was 2.23%; in assay [2] it was -3.06%; in [3] it was -4.33%; in assay [4] it was 1.04%; in assay [5] it was 3.15%; in assay [6], 1.35%. In addition, the inhibition in [7] was 1.72%; in assay [8], 1.38%; in assay [9] it was -3.7%; in [10], -0.45%; in assay [11], 3.87%; in assay [12] it was 2.29%. The inhibition in [13] is 0.16%; in assay [14], 1.78%; in [15] it was -1.25%; in [16], 1.72%; in assay [17] it was 7.51%; in [18] it was 5.29%. Further, the inhibition is 1.73% in assay [19] and 6.16% in assay [20].
